# Experimental data taken from publication PMC4336329 (PLoS ONE, 2015).
# Hit rate of the full screen: of about 310,000 compounds, about 2,200 (0.71%) showed an effect of 50% or more. The effect is printed as a negative number. This is one part of a sample in which strong results are shown more often than they occur.
# Molecular target: human ether-à-go-go-related gene (hERG) potassium channel (human, UniProt Q12809)
# Assay: primary screen, population patch clamp on CHO cells stably expressing hERG; higher = less effect of the substance
# human ether-à-go-go-related gene (hERG) potassium channel, sequence (Q12809 whole entry, looked up): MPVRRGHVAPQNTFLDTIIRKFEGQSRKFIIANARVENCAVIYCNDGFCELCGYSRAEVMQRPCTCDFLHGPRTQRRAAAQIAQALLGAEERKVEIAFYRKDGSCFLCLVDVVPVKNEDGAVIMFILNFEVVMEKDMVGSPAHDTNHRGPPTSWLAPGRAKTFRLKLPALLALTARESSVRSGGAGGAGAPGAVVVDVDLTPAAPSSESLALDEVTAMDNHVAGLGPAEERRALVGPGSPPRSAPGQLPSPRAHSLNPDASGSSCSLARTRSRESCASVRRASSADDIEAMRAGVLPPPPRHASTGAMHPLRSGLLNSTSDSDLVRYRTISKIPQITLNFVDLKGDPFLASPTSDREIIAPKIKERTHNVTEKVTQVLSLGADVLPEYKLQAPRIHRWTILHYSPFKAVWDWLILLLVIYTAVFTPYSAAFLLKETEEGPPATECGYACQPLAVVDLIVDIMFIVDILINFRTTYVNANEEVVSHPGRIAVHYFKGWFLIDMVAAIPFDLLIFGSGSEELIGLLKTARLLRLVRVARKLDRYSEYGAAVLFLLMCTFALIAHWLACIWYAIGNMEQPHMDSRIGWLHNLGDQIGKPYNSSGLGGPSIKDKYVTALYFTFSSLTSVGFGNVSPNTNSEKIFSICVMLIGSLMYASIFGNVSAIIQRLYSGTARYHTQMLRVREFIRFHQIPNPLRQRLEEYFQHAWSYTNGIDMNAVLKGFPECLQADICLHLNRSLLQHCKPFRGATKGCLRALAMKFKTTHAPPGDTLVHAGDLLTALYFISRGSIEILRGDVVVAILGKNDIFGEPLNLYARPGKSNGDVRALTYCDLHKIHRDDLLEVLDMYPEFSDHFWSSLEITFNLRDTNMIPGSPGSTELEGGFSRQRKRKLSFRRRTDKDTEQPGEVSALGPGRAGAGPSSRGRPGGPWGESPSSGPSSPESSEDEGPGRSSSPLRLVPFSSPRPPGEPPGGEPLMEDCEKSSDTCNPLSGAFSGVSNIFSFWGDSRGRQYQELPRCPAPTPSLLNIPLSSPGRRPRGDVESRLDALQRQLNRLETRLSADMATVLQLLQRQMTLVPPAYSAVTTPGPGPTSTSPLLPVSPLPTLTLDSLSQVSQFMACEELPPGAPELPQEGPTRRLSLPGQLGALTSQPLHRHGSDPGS
row,SMILES,"hERG current change (%, negative = inhibition) at 1uM [%]"
1,CCN(CC)CCn1c(SCC(=O)NCc2ccco2)nc2c(sc3ccccc32)c1=O,-50.4
2,O=C(CCOc1ccccc1)Nc1ccnn1C1CCN(CCc2ccccc2)CC1,-51.4
3,CCOC(=O)N1CCN(Cc2cc(=O)oc3cc4c(cc23)CCC4)CC1,-3.49
4,O=C(CCN1CCN(c2ccccc2F)CC1)Nc1ccc(F)cc1,14.4
5,Cc1nn(CC(=O)Nc2ccc(N3CCOCC3)cc2)c(C)c1Cl,19.7
6,Cc1c(C)c2cc(Cl)c(O)c(CN(C)C)c2oc1=O,15.4
7,CCN(CC)c1ccc(/C=N/N2CCN(Cc3ccccc3)CC2)c(O)c1,-0.743
8,COc1ccccc1OCC(O)Cn1c(=N)n(CCN2CCCCC2)c2ccccc21.Cl (centres unmarked),-27.9
9,COc1cc(OC)c2ccc(=O)oc2c1C(CCN1CCCC1)c1ccc2c(c1)OCO2 (centres unmarked),-7.33
10,c1nc(Nc2ccc(N3CCOCC3)cc2)c2ccsc2n1,8.37
11,Cc1ccc(NC(=O)CSc2sc3c(O)cc(=O)[nH]c3c2C#N)c(F)c1,-4.66
12,COc1cc(C(=S)N2CCOCC2)cc(OC)c1OC(=O)c1ccc([N+](=O)[O-])cc1[N+](=O)[O-],5.28
13,COc1ccc2nc(C)cc(Nc3ccc(N4CCOCC4)cc3)c2c1.Cl,-25.1
14,CC(=O)N1CCN(c2ccc([N+](=O)[O-])cc2)CC1,-26
15,COC(=O)c1[nH]c2ccc(Br)cc2c1NC(=O)CN1CCCc2ccccc21,8.7
16,NS(=O)(=O)c1ccc(CCNc2nc(CN3CCOCC3)nc3sc4c(c23)CCC4)cc1,3.28
17,CCCN1CCN(C(=S)Nc2ccc([N+](=O)[O-])cc2)CC1,-11
18,COc1ccc(/C=C/c2cc(C(F)(F)F)on2)cc1,17.5
19,COc1ccc(CCNC2CC(=O)N(CCc3ccc(OC)c(OC)c3)C2=O)cc1 (centres unmarked),7.42
20,CC1=NN(C(C#N)c2ccccc2C)C(c2ccccc2)C1 (centres unmarked),9.72
21,CCCc1cc(C(=O)NCCc2ccccc2)no1,-4.85
22,CCOc1ccc(NC(=O)CN2CCN(CC(=O)Nc3ccc4c(c3)OCO4)CC2)cc1,-80.9
23,OCCC1CN(Cc2ccc(Oc3ncccn3)cc2)CCN1Cc1ccc(F)c(F)c1 (centres unmarked),8.89

row,SMILES,"hERG current change (%, negative = inhibition) at 1uM [%]"
1,Cc1ccc(OCCC(=O)OCC(=O)c2c(N)n(CC(C)C)c(=O)n(C)c2=O)cc1,-42.3
2,CCc1ccc(CN2CCC(n3nccc3NC(=O)c3ccccc3C)CC2)cc1,-85.1
3,CCOc1ccc(NC(=O)CN2CCN(c3ccc(F)cc3)CC2)cc1,11.4
4,O=c1c2[nH]c3ccc(F)cc3c2ncn1CC1CCCO1 (centres unmarked),4.81
5,COc1ccc(CCN(Cc2cc3ccc(C)cc3[nH]c2=O)C(C)=O)cc1OC,-26.6
6,O=C(CSCc1c(F)cccc1Cl)NCC1CCCO1 (centres unmarked),-1.83
7,Cc1ccc(S(=O)(=O)N(CC(O)CN(C)C)c2ccccc2)cc1.Cl (centres unmarked),-43.8
8,O=C(c1ccc2c(c1)OCO2)C1CCCN(Cc2ccc(OC(F)F)cc2)C1 (centres unmarked),-53
9,COC(=O)C1=COC(OC2OC(CO)C(O)C(O)C2O)C2C1C=CC2(O)CO (centres unmarked),5.93
10,CC(Oc1ccc2ccc(=O)oc2c1)C(=O)NC1CCN(Cc2ccccc2)CC1 (centres unmarked),-38.3
11,CCOc1ccc(N(C(=O)c2cnccn2)C(C(=O)NC2CCCCC2)c2ccc(O)cc2)cc1 (centres unmarked),12.4
12,CCOC(=O)c1cccc(NC(=O)CCNS(=O)(=O)c2cc(Br)cnc2N)c1,14.4
13,O=C(CN1CCC(n2nnc3ccccc32)CC1)NCc1cccs1,-47.3
14,CCN(CC)S(=O)(=O)c1cc(NC(=O)C(C)N2CCc3ccccc32)ccc1C (centres unmarked),9.99
15,O=C1NC(=S)N(c2ccccc2)C(=O)/C1=C/c1ccco1,5.88
16,Cl.O=C(NC(=S)NC1CCN(Cc2ccccc2)CC1)c1ccc(F)cc1,-57.5
17,CSC(=NC#N)N1CCN(c2ccc(Cl)cc2)CC1,-6.45
18,COc1ccc(NC(=S)N(CCCN2CCN(C)CC2)Cc2cccs2)cc1,-14
19,COc1ccc(C(=O)Nc2ccnn2C2CCN(CCC(C)c3ccc(C)o3)CC2)cc1 (centres unmarked),-18
20,Cc1ccc(NC(=O)c2c3c(nc4ccccc24)CCC3)cc1,7.04
21,COc1ccc(CN2CCN(Cc3ccc(C)cc3)CC2)c(OC)c1.O=C(O)C(=O)O,-18.9
22,O=C(C[n+]1cn(C(F)F)c2ccccc21)c1ccc(OC(F)F)cc1.[Br-],-53.7
23,CCOc1ccc(NC(=O)CN2CCN(CC(=O)Nc3ccc(Cl)c(C(F)(F)F)c3)CC2)cc1,-6.47

row,SMILES,"hERG current change (%, negative = inhibition) at 1uM [%]"
1,CC[n+]1c(/C=C/Nc2ccccc2)oc2ccccc21.[I-],-64.9
2,Nc1nc(CN2CCCCCC2)nc(Nc2ccccc2)n1,-31.9
3,N#Cc1cccc(S(=O)(=O)N2CCN(c3ccnc4cc(Cl)ccc34)CC2)c1,-57.2
4,O=C(CCCN1C(=O)/C(=C/c2ccccc2Cl)SC1=S)Nc1ccccn1,4.44
5,COc1ccc(CCNC(=O)CC2Nc3ccccc3NC2=O)cc1OC (centres unmarked),12.7
6,OC(COc1ccc(Cl)cc1)CN1CCN(c2ccccn2)CC1 (centres unmarked),-37.7
7,COc1ccc(OCC(O)Cn2c(=N)n(Cc3ccccc3)c3ccccc32)cc1.Cl (centres unmarked),-76.6
8,Cn1c(-c2cccc([N+](=O)[O-])c2)cnc1NCc1cccc([N+](=O)[O-])c1.O=C(O)C(=O)O,-28.2
9,CC(=O)N1CCN(CC(=O)Nc2ccccc2Sc2ccc(Cl)cc2)CC1,-58.3
10,Oc1ccc2ccccc2c1Br,12.1
11,COCCCNC(=O)CCn1c(=O)c2ccccc2n(CC(=O)Nc2cc(Cl)ccc2C)c1=O,2.79
12,c1csc(CN2CCN(Cc3cccs3)C2c2cccs2)c1,4.62
13,CC(=O)c1ccc(S(=O)(=O)N2CCCC(N(C)CCc3ccccn3)C2)cc1 (centres unmarked),-44.4
14,CCOC(=O)N1CCC(N2CCCC(C(=O)c3cccc(OC(C)C)c3)C2)CC1 (centres unmarked),-61.3
15,COc1cccc(C(=O)NC2CCCN(C3Cc4ccccc4C3)C2)c1OC (centres unmarked),0.941
16,Cn1c(=O)c(C(=O)CN2CCN(Cc3ccc4c(c3)OCO4)CC2)c(N)n(Cc2ccccc2)c1=O,-40.4
17,Cl.Fc1ccc(C(OCCN2CCCC2)c2ccc(F)cc2)cc1,-37.9
18,CCN(CC)CCn1c(=N)n(CC(O)COc2ccccc2)c2ccccc21.Cl (centres unmarked),-20.5
19,CN(CC(=O)Nc1c(Cl)cccc1Cl)C(=O)CNC(=O)c1ccco1,8.71
20,CN1CCN(CCNC(=O)Nc2ccc([N+](=O)[O-])cc2)CC1,10.7
21,Cc1ccc(NC(=O)CSc2nnc(Cn3cnc4ccccc43)o2)c(C)c1,20.5
22,COC(=O)c1ccc(S(=O)(=O)NCCSc2nnc3c4ccccc4n(C)c3n2)cc1,1.09
23,Cc1ccc(C(=O)N/C(=C\c2ccco2)C(=O)NCCN2CCOCC2)cc1,5.85

row,SMILES,"hERG current change (%, negative = inhibition) at 1uM [%]"
1,CCN(CC)C(=O)Oc1cc(=O)n(C)c2ccccc12,6.19
2,COc1ccc(OCC(=O)NNC(=O)C(=O)Nc2cc(OC)ccc2OC)cc1,13.5
3,CCc1cc2c(=O)n(Cc3ccco3)c(SCC(=O)N(C)C3CCS(=O)(=O)C3)nc2s1 (centres unmarked),-85.4
4,COCCNC(=O)NC(=O)COC(=O)C1(c2ccc(Cl)cc2)CC1,6.06
5,CS(=O)(=O)NNC(=O)CN1C(=O)C2C3C=CC(C3)C2C1=O (centres unmarked),22.9
6,N=c1c(C(=O)NC2CCCC2)cc2c(=O)n3ccccc3nc2n1Cc1ccccc1,-55.9
7,CCN(CC)c1ccc(NC(=O)CN2CCN(c3ccccc3F)CC2)cc1,7.06
8,CN(C)c1ccc(C(=O)c2ccccc2C(=O)O)c(O)c1,13.2
9,CCCCCn1c(SCCN2CCOCC2)nc2c1c(=O)[nH]c(=O)n2C,-40.7
10,O=C(CSc1nn(-c2ccc(Cl)cc2)c(=S)s1)N1CCN(C(=O)c2ccco2)CC1,-44.1
11,O=C(c1ccc(C(F)(F)F)cc1)C1CCCN(Cc2cccn2-c2ncccn2)C1 (centres unmarked),-88
12,Cl.Clc1ccc(CN2C3=NCCN3c3ccccc32)cc1Cl,-72.3
13,CCOC(=O)c1c(CN2CCCCC2)n(C)c2cc(Br)c(OC)cc12,9.14
14,CCOC(=O)C1(CCOc2ccccc2)CCN(Cc2ccccc2O)CC1,-8.86
15,COCCn1c(C)cc(C(=O)CSc2nc(C)c(C)c(C)n2)c1C,9.29
16,Cc1cccc2cc(C#N)c(NCCNC(=S)NCCCN3CCOCC3)nc12,4.84
17,O=C1N(Cc2cccnc2)C[C@@H]2C[C@@H](c3cccc(OCc4ccccc4)c3)N3CCC[C@@]123,-17.8
18,CN(C(=O)c1ccc(S(=O)(=O)N2CCCCC2)cc1)C1CCS(=O)(=O)C1 (centres unmarked),-3.22
19,Cc1c(N(C)C)nc2ccccc2c1N.O=C(O)C(=O)O,-8.8
20,NS(=O)(=O)c1ccc(NCCCn2ccnc2)c([N+](=O)[O-])c1,12
21,COc1ccccc1NS(=O)(=O)c1ccc(C)c(C(=O)NCC2CCCO2)c1 (centres unmarked),-14.5
22,Cc1c(C(=O)N2CCN(C(=O)c3ccccc3)CC2)oc2ccc(F)cc12,-5.86
23,Clc1ccc(CN2CCC(c3nc4ccc(Cl)cc4[nH]3)CC2)cc1,-78.7
